# GalR3 antagonist = blocks the human galanin receptor 3; O60755; HEK293 GalR3-CNG cAMP membrane potential fluorescence; galR3 body fused to GalR1 C-terminus; AID 651719; 0.44% of 360,000 active; inhibition, % at 3 µM;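 active = inhibition above the screen-wide average plus 3 SD, cut at about 13% in these data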;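 also: forskolin and galanin both at EC90 stimulate the cells; cAMP rise reported by CNG channel membrane potential dye signal; 0% = forskolin plus galanin with DMSO and 100% = forskolin alone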
# Target sequence (O60755 1-299 limits assumed): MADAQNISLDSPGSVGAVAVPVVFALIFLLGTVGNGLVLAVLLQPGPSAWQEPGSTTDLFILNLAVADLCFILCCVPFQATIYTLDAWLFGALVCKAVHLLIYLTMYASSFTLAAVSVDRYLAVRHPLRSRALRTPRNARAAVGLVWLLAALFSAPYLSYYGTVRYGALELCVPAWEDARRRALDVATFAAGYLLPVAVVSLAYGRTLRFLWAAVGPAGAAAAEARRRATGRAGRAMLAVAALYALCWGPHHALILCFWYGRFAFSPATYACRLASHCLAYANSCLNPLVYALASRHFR
# 697 NFkB inh = inhibitors of the PMA/ionomycin-induced NF-kB reporter in 697 B cells. 697 B-cell NF-kB luciferase reporter, 16 h. inhibition, % at 4 µM. 0.33% of 330,000 active. AID 435022; in the data active = inhibition above about 35%
# NR2F2 inh = blocks human COUP-TFII nuclear receptor; P24468; HEK293T NGFI-A luciferase reporter, luminescence; inhibition, % at 8.6 µM; 0.7% of 370,000 active; AID 686940;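 active = inhibition above a per-plate cutoff, mean inhibition of test wells between control levels plus 3 SD, cut at about 38% in these data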;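 also: cells cotransfected with COUP-TFII expression vector driving the NGFI-A reporter; 0% = median of COUP-TF2 test wells and 100% = reporter-only cells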
# Gli-Sufu antag = blocks Gli-Sufu signaling in a luciferase reporter; inhibition, % at 5 µM; AID 588413; 0.74% of 340,000 active; Sufu-KO-LIGHT fibroblasts, Gli luciferase reporter luminescence;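 active = inhibition above about 55%, limit read from the data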;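 also: 0% = DMSO-treated cells and 100% = wells with medium but no cells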
# Jurkat NFkB inh = lowers PMA/ionomycin-induced NF-kB signal in Jurkat cells. PMA/ionomycin-induced NF-kB luciferase reporter, luminescence. 0.53% of 330,000 active. AID 435003. inhibition, % at 4 µM; in the data active = inhibition above about 50%
# Jurkat NFkB conf = lowers PMA/ionomycin-induced NF-kB signal in Jurkat cells. shares compounds with Jurkat NFkB inh. Jurkat NF-kB luciferase, 16 h. inhibition, % at 4 µM. 27% of 2,700 active;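 active = inhibition reaching about 45% at 4 µM in either replicate, limit read from the data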;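 also: plate controls were PMA/ionomycin stimulated DMSO wells for no effect and unstimulated DMSO wells for full effect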
# 697 NFkB conf = inhibitors of the PMA/ionomycin-induced NF-kB reporter in 697 B cells, retest. shares compounds with 697 NFkB inh. 697 B-cell NF-kB luciferase, 16 h. inhibition, % at 4 µM. 35% of 2,000 active. AID 449746; in the data active = inhibition mostly above about 28%, no sharp cut-off; inactive = mostly below about 22%
# Active calls of the source: *; i = inactive; / = no result given. Compounds with a hit are over-represented: about 2% of the library has one in this group of screens.
SMILES,GalR3 antagonist,697 NFkB inh,NR2F2 inh,Gli-Sufu antag,Jurkat NFkB inh,Jurkat NFkB conf,697 NFkB conf
Cn1ccnc1CN1CCC[C@]2(CC[C@H](CCC#N)O2)C1,/,/,-4,/,/,/,/
Cc1ccc(-n2c(SCC(=O)Nc3ccc(S(=O)(=O)Nc4cc(C)nc(C)n4)cc3)nnc2-c2ccncc2)cc1,/,/,-2,/,/,/,/
CCCCOc1ccc(C(=O)n2ccc3ccc(-c4ccc5ccn(Cc6cccc(C(=O)OC)c6)c5c4)cc32)cc1,/,/,9,/,/,/,/
Cc1cc2sc(NC(=O)c3ccco3)nc2cc1Cl,-2,-360,-14,-91,-127,/,-284
CCC1(c2ccc(F)cc2)NC(=O)N(CC(=O)Nc2ccc(-c3nc4ccc(C)cc4s3)cc2)C1=O (stereo not given),1,-178,-46,-115,-186,-82,/
Cc1ccc(-c2cn(-c3ccccc3)c(=S)[nH]2)cc1C,-4,-286,-44,-69,-152,-29,-327
CCOC(=O)[C@@]12CCCC3=C1N(CCC3)C(=O)[C@H]2CC(=O)NCCc1ccccc1OC,/,/,14,/,/,/,/
Cc1ccccc1C[n+]1cccc2ccccc21,-2,-22,-5,9,13,/,/
Cc1ccsc1/C=N/N=C/c1sccc1C,-9,-299,-60,-83,-173,-99,-230
COc1cc2c(c(OC)c1OC)-c1ccc(OC)c(=O)cc1[C@@H](NC(C)=O)CC2,/,-253,-62,52,71*,69*,-172
O=C(Nc1nc2ccc(Cl)cc2s1)c1ccco1,-2,-271,-31,-112,-67,/,-301
COc1cccc(C(=O)Nc2ccc3ccccc3c2)c1,0,-408,-7,-129,-172,-109,-366
C[C@H](O)[C@@H]1CN2CCc3c([nH]c4c(-c5ccccc5)cccc34)[C@@H]2C[C@@H]1N(C)CC1CCCCC1,/,/,-27,/,/,/,/
COc1ccc(-c2nnn3c2Cn2c4ccccc4c(=O)n2[C@@H](C(C)C)C3)cc1,/,/,-11,/,/,/,/
CCOC(=O)C1=C(c2ccccc2)O/C(=C(\C(=O)OC)C(F)(F)F)S1,-2,10,-13,8,4,/,/
CCOc1ccc(OCc2cccc(C(=O)O)c2)cc1,-7,92*,-16,-104,88*,90*,77*
COc1ccc(-n2c(SCC(=O)Nc3ccc(S(=O)(=O)Nc4nccs4)cc3)nnc2-c2cccs2)cc1,/,/,4,/,/,/,/
Cc1cccc(Oc2ccc(N)cc2)c1,-6,-34,13,-1,8,/,/
CN(C)CC(C(=O)c1ccccc1)c1ccccc1 (stereo not given),1,-253,-12,33,38,/,-24
Cc1ccccc1NC(=O)Nc1ccc2c(c1)C(=O)N(C)[C@H]1CC[C@H](CC(=O)NCC3CC3)O[C@@H]1CO2,/,/,-1,/,/,/,/
CNC(=O)C[C@H]1CC[C@H]2[C@@H](COc3ccc(NC(=O)Nc4ccccc4)cc3C(=O)N2C)O1,/,/,4,/,/,/,/
Cc1cc2ncc(-c3cccs3)nc2cc1C,-9,-279,-15,-80,-122,/,-325
Nc1c(-c2ccccc2)cnc2c(-c3ccccc3)cnn12,-9,i,-83,-106,-231,-190,i
O=C(Nc1ccc(Cl)c(S(=O)(=O)N2CCOCC2)c1)c1ccc2c(c1)OCCO2,-6,-25,28,-17,-2,/,/
CCOC(=O)CC[C@H]1CC[C@]2(CCCN(C(=O)C(C)(C)C)C2)O1,/,/,-10,/,/,/,/
SMILES,GalR3 antagonist,697 NFkB inh,NR2F2 inh,Gli-Sufu antag,Jurkat NFkB inh,Jurkat NFkB conf,697 NFkB conf
Cc1nc(-c2ccc(NC(=O)c3ccc(Br)o3)cc2)cs1,-12,-82,-24,-158,-215,-105,/
CC(=O)Nc1ccc(OCCC[n+]2ccccc2)cc1,-3,-3,-12,-3,7,/,/
Cc1ccc(NC(=O)c2ccc3c(c2)OCO3)cc1Cl,-8,-287,-40,-102,-200,-104,-246
CN(CCc1ccccn1)C(=O)c1ccc2c(c1)ncn2C1CCCCC1,/,/,-11,/,/,/,/
COc1ccc(N2CCN(C(c3ccc4ncccc4c3)c3nnnn3C(C)(C)C)CC2)cc1 (stereo not given),-4,15,-8,-17,-1,/,/
COc1ccc(C(=O)OCCN(C)C2CN(Cc3cn(Cc4ccccc4Cl)nn3)S(=O)(=O)C2)cc1OC (stereo not given),/,/,3,/,/,/,/
COc1ccc(CNC2CCC23CCC(C)CC3)cc1OC (stereo not given),/,/,-9,/,/,/,/
COc1ccc2nc(NC(=O)c3ccco3)sc2c1,-5,-256,2,-76,-27,/,-320

# Screening data: PubChem BioAssay, several laboratories
